From PubChem BioAssay (NCATS)
Where “and” joins values, the source holds several entries; their conditions need not be identical. Equal entries are not always repeated. Inconclusive results are not listed. Calls of active or inactive are those of the source. Unless noted, calls come from the whole dose curve; as a rule, active = well fitted curve in the direction sought with a large enough effect; inconclusive = small, poorly fitted or top-dose-only effect, or another doubt; inactive = no such curve, though single readings can be large; an effect the other way counts as inactive or inconclusive.

Legend:
[1] = Cell Viability - BJ (AID 421; calls by dose curve;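 note: potency is the fitted concentration of half-maximal effect; cells exposed to compound for 40 hours at 37 °C before readout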); conditions: BJ fibroblast viability, qHTS
In short: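 Cytotoxicity in human BJ foreskin fibroblasts is scored as loss of cellular ATP after a 40-hour exposure, measured by luciferase luminescence. Controls are DMSO and 100 uM tamoxifen.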

[2] = Cell Viability - Jurkat (AID 426;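 active = dose-dependent loss of cell ATP signal giving a full or clear fitted curve, ranked by lower potency value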;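 note: potency is the fitted concentration of half-maximal effect; cells exposed to compound for 40 hours at 37 °C before ATP read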); conditions: qHTS
In short: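 qHTS, 1536-well; Jurkat E6-1, 5000 cells/well, complete medium; cpd 40 hr, 37 °C; CellTiter-Glo 20 min RT; luminescence. AC50 by Hill fit.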

[3] = Cell Viability - Hek293 (AID 427;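 active = compounds whose dose-response curve shows a full or clear partial loss of cell viability, called from curve shape rather than a numeric limit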;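 note: potency is the fitted concentration of half-maximal effect; cells exposed to compound for 40 hours at 37 °C before reading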); conditions: qHTS
In short: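 qHTS, human embryonic kidney (adenovirus-transformed) cells; 40 hr cpd, 37 °C; CellTiter-Glo ATP luminescence. Norm: DMSO = 0, 100 uM tamoxifen = 100% inhibition. Hill-fit AC50.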

[4] = Cell Viability - SK-N-SH (AID 435; calls by dose curve;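 note: potency is the fitted concentration of half-maximal effect; compound exposure lasted 40 h at 37 °C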); conditions: SK-N-SH neuroblastoma cell viability qHTS
In short: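 Cells seeded at 1500 per well and incubated 5 hr at 37 °C. Compound added, then 40 hr at 37 °C. CellTiter-Glo added, 20 min at room temperature, luminescence read.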

[5] = Cellular Toxicity (caspase-3) Jurkat (AID 655); conditions: Jurkat caspase-3 activation, luminescence; caspase-3 activation: at 92.2 µM (top of the series), DMSO = 0%, tamoxifen = 100%;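 note: cells exposed to compound for 16 h at 37 °C before reading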
In short: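 Caspase 3/7 activation is scored as increased luminescence in Jurkat cells cultured with compound for 16 hours in complete medium. AC50 values come from Hill fits of qHTS concentration-response data normalized to DMSO and 100 uM tamoxifen controls.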

[6] = Cellular Toxicity (caspase-3) SHSY5Y (AID 657); conditions: SH-SY5Y caspase-3 activation, DMSO zero, 10 µM staurosporine = 100%; series mostly up to 91.7 µM
In short: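 Cells plated and incubated 5 h at 37 °C, dosed over a concentration range, incubated 16 h, then given Caspase-Glo 3/7 reagent for 1 h at room temperature before luminescence reading. Staurosporine (10 uM) defined full stimulation.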

[7] = Cellular Toxicity (caspase-3) BJ (AID 658); conditions: BJ fibroblasts, luminescence, normalized: DMSO 0%, staurosporine 100%; series mostly up to 91.7 µM
In short: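 Luminescent aminoluciferin-substrate cleavage reports caspase 3/7 activity in normal human BJ fibroblasts after 16 hr compound exposure at 37 °C. Normalized to DMSO (basal) and 10 uM staurosporine (100%); AC50 from Hill fit of concentration-response.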

[8] = Cellular Toxicity (caspase-3) N2a (AID 665); conditions: N2a cells, luminescence, normalized: DMSO 0%, 10 µM staurosporine 100%; series mostly up to 92.2 µM;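 note: compound exposure lasted 16 h at 37 °C before readout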
In short: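 N2a cells, 1500/well, 5 h settle at 37 °C; cpd 16 h, 37 °C; Caspase-Glo 3/7, 1 h RT; luminescence. Norm: DMSO = 0, 10 uM staurosporine = 100%. AC50, Hill fit.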

[9] = Cellular Toxicity (caspase-3) Renal Proximal Tubule (AID 667); conditions: renal proximal tubule cells; series mostly up to 91.7 µM;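 note: cells exposed to compound for 16 hours at 37 °C before detection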
In short: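 In qHTS format, rat primary proximal tubule cells seeded at 1000 per well are exposed to compounds for 16 hours at 37 °C. An increase in Caspase-Glo 3/7 luminescence indicates caspase activation.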

[10] = MultiTox-Fluor Cytotoxicity Assay - LYMP1-001 - Dead Cells (AID 946); conditions: LYMP1-001 lymphoblastoid cells, dead-cell protease fluorescence; series mostly up to 92.2 µM
In short: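 Seed 2500 LYMP1-001 cells/well, incubate 5 hr at 37 C; add compound, 16 hr at 37 C; add MultiTox-Fluor reagent, 60 min RT; read dead-cell fluorescence Ex/Em=485/520. Normalize to DMSO and 15 uM tetraoctylammonium bromide.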

[11] = Cell Viability - LYMP1-002 - Assay at 16 hr (AID 948); conditions: LYMP1-002 lymphoblastoid cell viability; series mostly up to 92.2 µM;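 note: 0% = DMSO alone and full effect = 92 µM tetraoctylammonium bromide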
In short: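 Acute cytotoxicity is scored as a concentration-dependent fall in intracellular ATP in a human lymphoblastoid line (LYMP1-002) after 16 hr compound exposure at 37 C, measured by luciferase luminescence.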

[12] = MultiTox-Fluor Cytotoxicity Assay - LYMP1-003 - Dead Cells (AID 961); conditions: LYMP1-003 lymphoblastoid cells, dead-cell protease fluorescence; series mostly up to 92.2 µM; note: nearly all actives have a fitted effect of over 70% in size
In short: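 LYMP1-003 lymphoblastoid, 2500 cells/well, 5 hr settle then 16 hr cpd at 37 C; MultiTox-Fluor reagent 60 min RT; Ex/Em 485/520 dead-cell signal; norm. DMSO = 0%, 15 uM tetraoctylammonium bromide = 100%; Hill AC50.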

[13] = Cell Viability - LYMP1-003 - Assay at 24 hr (AID 963); conditions: LYMP1-003 lymphoblastoid cell viability; series mostly up to 92.2 µM;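 note: plate controls were DMSO only for no effect and tetraoctylammonium bromide positive control for full effect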
In short: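 Cells seeded at 2500/well, 5 hr at 37 C; compounds added; 24 hr at 37 C; CellTiter-Glo added, 30 min room temperature; luminescence read. Decrease in ATP taken as cytotoxicity, AC50 from Hill modelling.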

[14] = Cell Viability - LYMP2-013 (AID 970); conditions: LYMP2-013 lymphoblastoid cells viability; series mostly up to 92.2 µM;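 note: cells exposed to compound for 24 h at 37 °C; 0% = DMSO only and full inhibition = tetraoctylammonium bromide control; nearly all actives have a fitted effect of over 55% in size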
In short: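 qHTS; 2500 lymphoblastoid cells/well; 5 hr 37 C settle; cpd 24 hr 37 C; CellTiter-Glo, 30 min RT; luminescence. AC50 = Hill fit.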

[15] = Cell Viability - LYMP2-016 (AID 984); conditions: LYMP2-016 lymphoblastoid cell viability, qHTS; series mostly up to 92.2 µM;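 note: cells exposed to compound for 24 hours at 37 °C; % is set by controls: 0 for no effect and ±100 for the full control effect; nearly all actives have a fitted effect of over 55% in size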
In short: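 Acute toxicity in a Coriell human lymphoblastoid line is scored as loss of intracellular ATP over 24 h of treatment in complete medium. CellTiter-Glo signal is fitted across concentrations with the Hill equation to give AC50.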

[16] = Cell Viability - LYMP1-002 - Assay at 24 hr (AID 993); conditions: LYMP1-002 lymphoblastoid cells viability; series mostly up to 92.2 µM; note: % is set by controls: 0 for no effect and ±100 for the full control effect
In short: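 Cells plated 2500/well, 5 hr 37 C; compounds added, 24 hr 37 C; CellTiter-Glo added, 30 min RT; luminescence read. Tetraoctylammonium bromide positive control. Hill-equation AC50.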

[17] = qHTS Assay for Identification of Small Molecule Inducers of Hypoxia Response (AID 2120; active = well fitted curve in the direction sought with a large enough effect in the signal ratio, with a control signal flat, not every such curve was filed as active; the % refers to the signal ratio; note: 0% is about no effect); conditions: hypoxia response reporter cells, beta-lactamase ratio readout; series mostly up to 104 µM
In short: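 ME-180 HRE-bla cells plated in Opti-MEM/0.5% dialyzed FBS, rested 4-5 h, then dosed with compound titrations by pin tool. After 17 h at 37 degrees C, CCF4 dye loaded 2.5 h at RT; 460/530 nm ratio gave %Activity and AC50.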

[18] = target: Peroxisome proliferator-activated receptor alpha (Homo sapiens) (UniProt Q07869); experiment: qHTS assay for small molecule agonists of the peroxisome proliferator-activated receptor alpha (PPARalpha) signaling pathway (AID 651778); conditions: PathHunter PPARalpha complementation, chemiluminescence, 6 h; hits give high values; note: % of control where 0% means no effect
Peroxisome proliferator-activated receptor alpha (Homo sapiens), sequence (Q07869 whole entry, looked up): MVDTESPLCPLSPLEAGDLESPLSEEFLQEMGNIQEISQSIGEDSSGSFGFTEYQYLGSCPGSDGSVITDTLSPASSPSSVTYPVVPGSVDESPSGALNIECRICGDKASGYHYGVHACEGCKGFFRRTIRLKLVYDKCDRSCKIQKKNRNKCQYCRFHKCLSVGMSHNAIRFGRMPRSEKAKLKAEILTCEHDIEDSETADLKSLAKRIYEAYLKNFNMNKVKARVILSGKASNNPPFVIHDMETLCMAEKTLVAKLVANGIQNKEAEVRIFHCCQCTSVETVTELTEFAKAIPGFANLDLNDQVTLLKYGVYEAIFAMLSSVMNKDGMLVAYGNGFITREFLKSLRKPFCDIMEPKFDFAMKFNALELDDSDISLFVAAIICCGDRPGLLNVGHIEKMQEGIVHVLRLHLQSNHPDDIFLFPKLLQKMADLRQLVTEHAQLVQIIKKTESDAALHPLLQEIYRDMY
In short: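 Cells plated at 2,000/well and held overnight at 37 C, 5% CO2, then compound added by pin tool for 6 hr; after PathHunter detection reagent and 60 min at room temperature, chemiluminescence from enzyme complementation was read.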

[19] = qHTS assay for cell viability of HEK293 cells (AID 743288); conditions: ATP luminescence (CellTiter-Glo), 18 h, hits give low values; note: % is set by controls: 0 for no effect and ±100 for the full control effect; nearly all actives have a fitted effect of over 50% in size
In short: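 The Tox21 protocol used parental HEK293 cells treated for 18 h at 37 C with compounds delivered by pintool; ATP-coupled luminescence after 30 min at room temperature gave viability.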

[20] = qHTS assay for cell viability of the p53RE-bla HCT-116 cell line (AID 743292); conditions: p53RE-bla HCT-116 viability, ATP luminescence, 16 h; series mostly up to 95 µM; note: % is set by controls: 0 for no effect and ±100 for the full control effect; nearly all actives have a fitted effect of over 55% in size
In short: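 Luminescent ATP quantitation (CellTiter-Glo) served as the viability read-out; reagent was added after 16 h compound exposure at 37 C and read after 30 min at room temperature. Cells: p53RE-bla HCT-116, 4,000 per well.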

C/C=C/C=O
inactive: Potency [1] > 92 µM | Potency [2] > 92 µM | Potency [3] > 92 µM | Potency [4] > 92 µM | caspase-3 activation [5] 0.559% | outcome [6] | outcome [7] | outcome [8] | outcome [9] | outcome [10] | outcome [11] | Potency [12] | outcome [13] | Potency [14] | Potency [15] | Potency [16] | Potency [17] | max response [18] 10% | max response [19] 5.69% | Potency [20]

Nc1c(Cl)cc([N+](=O)[O-])cc1Cl
inactive: Potency [1] > 92 µM | Potency [2] > 92 µM | Potency [3] > 92 µM | Potency [4] > 92 µM | caspase-3 activation [5] 3.21% | outcome [6] | outcome [7] | outcome [8] | outcome [9] | outcome [10] | outcome [11] | Potency [12] | outcome [13] | Potency [14] | Potency [15] | Potency [16] | Potency [17] | max response [18] -4.31% and -1.23% | max response [19] 7.25% and -11.8% | Potency [20]

ClC=CCl
inactive: Potency [1] > 92 µM | Potency [2] > 92 µM | Potency [3] > 92 µM | Potency [4] > 92 µM | caspase-3 activation [5] 1.45% | outcome [6] | outcome [7] | outcome [8] | outcome [9] | outcome [10] | outcome [11] | Potency [12] | outcome [13] | Potency [14] | Potency [15] | Potency [16] | Potency [17] | max response [18] -2.13% | max response [19] -11.1% | Potency [20]

Clc1cccc2ccccc12
inactive: Potency [1] > 92 µM | Potency [2] > 92 µM | Potency [3] > 92 µM | Potency [4] > 92 µM | caspase-3 activation [5] 0.494% | outcome [6] | outcome [7] | outcome [8] | outcome [9] | outcome [10] | outcome [11] | Potency [12] | outcome [13] | Potency [14] | Potency [15] | Potency [16] | Potency [17] | max response [18] -0.995% | max response [19] -4.26% | Potency [20]

CC1CC(=O)O1 (stereo not given)
inactive: Potency [1] > 92 µM | Potency [2] > 92 µM | Potency [3] > 92 µM | Potency [4] > 92 µM | caspase-3 activation [5] -1.79% | outcome [6] | outcome [7] | outcome [8] | outcome [9] | outcome [10] | outcome [11] | Potency [12] | outcome [13] | Potency [14] | Potency [15] | Potency [16] | Potency [17] | max response [18] -0.51% | max response [19] -7.61% | Potency [20]
